13 molecules from PubChem BioAssay (NCATS) can be followed below.

For assay [1], the system named is C33A. The assay can be described thus: Primary qHTS to identify gynecologic anti-cancer compounds using libraries of approved drugs and bioactive compounds (AID 1345084). For activity change, negative = cytotoxicity: % is set by controls: 0 for no effect and ±100 for the full control effect. Note: nearly all actives have a fitted effect of over 55% in size. Note: potency is the fitted concentration of half-maximal effect. Particulars: Gynecologic cancer cell panel viability, ATPlite luminescence, 48 h; series mostly up to 57.5 µM. In outline:
(§1)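 Five-point cytotoxicity, 48 h drug exposure at 37 C, 5% CO2, on cells seeded 16 h beforehand. ATP content read by ATPlite luminescence.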

Assay [2] deals with CAOV3. The assay is described as above. Particulars: Gynecologic cancer cell panel viability, ATPlite luminescence, 48 h; series mostly up to 57.5 µM. In outline: as §1
Assay [3] deals with CASKI. The assay is described as above. The note with it: Gynecologic cancer cell panel viability, ATPlite luminescence, 48 h; series mostly up to 57.5 µM. In outline: as §1
A general note: ATP-based viability assays read luminescence as a measure of living cells.

Assay [4] concerns Es-2. Described as above. Particulars: Gynecologic cancer cell panel viability, ATPlite luminescence, 48 h; series mostly up to 57.5 µM. In outline: as §1
For assay [5], the system named is HeLa. The description is as above. Particulars: Gynecologic cancer cell panel viability, ATPlite luminescence, 48 h; series mostly up to 57.5 µM. In a few lines: as §1
The subject of assay [6] is Hek293T. The assay is described as above. Particulars: Gynecologic cancer cell panel viability, ATPlite luminescence, 48 h, control line for the selectivity index; series mostly up to 57.5 µM. In a few lines: as §1
The test system of assay [7] is JEG-3. Described as above. The note with it: Gynecologic cancer cell panel viability, ATPlite luminescence, 48 h; series mostly up to 57.5 µM. In a few lines: as §1
The test system of assay [8] is OV90. The assay is described as above. The note with it: Gynecologic cancer cell panel viability, ATPlite luminescence, 48 h; series mostly up to 57.5 µM. In outline: as §1
Assay [9] deals with SKOV3. The assay is described as above. Particulars: Gynecologic cancer cell panel viability, ATPlite luminescence, 48 h; series mostly up to 57.5 µM. In outline:
as §1

Assay [10] deals with Tov-21-G. Described as above. Particulars: Gynecologic cancer cell panel viability, ATPlite luminescence, 48 h; series mostly up to 57.5 µM. In outline:
as §1

Assay [11] relates to Tov112D. The assay is described as above. Particulars: Gynecologic cancer cell panel viability, ATPlite luminescence, 48 h; series mostly up to 57.5 µM. In a few lines:
as §1

In assay [12] the test system is PA-1. Described as above. The note with it: Gynecologic cancer cell panel viability, ATPlite luminescence, 48 h; series mostly up to 57.5 µM. In a few lines: as §1
In assay [13] the target is Nuclear receptor subfamily 1 group I member 2 (Rattus norvegicus) (UniProt Q9R1A7). Put plainly: qHTS assay for small molecule activators of the rat pregnane X receptor (rPXR) signaling pathway (AID 651751; call rule not given here; note: 0% is about no effect). The note with it: rPXR reporter cells, luciferase (One-Glo), 24 h.
Assay [14] can be described thus: qHTS assay for small molecule activators of the human pregnane X receptor (PXR) signaling pathway (AID 720659; call rule not given here; note: 0% is about no effect). In general terms: In qHTS, concentration-response curves come from the screen itself.

Molecules are shown by their SMILES. A number with no mark means an inactive call. Results filed as inconclusive are left out. Active and inactive are the calls of the source. Unless noted, calls come from the whole dose curve; as a rule, active = well fitted cell-killing curve with a large enough effect; inconclusive = small, poorly fitted or top-dose-only effect, or effect the other way; inactive = flat fitted curve, though single readings scatter.

Chain of Nuclear receptor subfamily 1 group I member 2 (Rattus norvegicus) (Q9R1A7 whole entry, looked up): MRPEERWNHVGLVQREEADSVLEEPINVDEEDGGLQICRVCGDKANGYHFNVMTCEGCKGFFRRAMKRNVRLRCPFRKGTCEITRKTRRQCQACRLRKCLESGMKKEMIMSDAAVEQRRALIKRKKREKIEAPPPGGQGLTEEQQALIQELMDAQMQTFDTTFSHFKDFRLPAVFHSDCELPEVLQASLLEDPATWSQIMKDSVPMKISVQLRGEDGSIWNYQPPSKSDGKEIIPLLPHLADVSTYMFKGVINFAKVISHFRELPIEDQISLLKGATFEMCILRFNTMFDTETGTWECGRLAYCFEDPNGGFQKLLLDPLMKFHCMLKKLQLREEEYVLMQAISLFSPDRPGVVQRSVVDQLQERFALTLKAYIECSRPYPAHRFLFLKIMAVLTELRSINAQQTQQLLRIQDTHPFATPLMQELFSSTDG

As for `O=C(O[C@@H]1O[C@H](CO)[C@@H](O)[C@H](O)[C@H]1O)c1ccccc1`, the Potency entry in assay [1], in assay [2], in assay [4], in assay [5], in assay [6] and in assay [7] was “inactive” each time. The Potency result in assay [8], in [9], in [10] and in assay [11] was “inactive” in each case. Moreover, in [3], the call was inactive.

On to `COc1ccc(CCC(=O)c2c(O)cc(O[C@@H]3O[C@H](CO)[C@@H](O)[C@H](O)[C@H]3O[C@@H]3O[C@@H](C)[C@H](O)[C@@H](O)[C@H]3O)cc2O)cc1O`, for which the Potency result in assay [1], in assay [2], in [4], in assay [5], in assay [6] and in [7] was “inactive” in each case. In addition, the Potency result in assay [12], in [9], in [10] and in assay [11] was “inactive” each time. Besides, the molecule was called inactive in [3] and in assay [14]. In addition, the max response in assay [13] was -0.0245%.

On to `NC[C@@H]1O[C@@H](O[C@@H]2[C@@H](O[C@@H]3O[C@H](CO)[C@@H](O)[C@H]3O)[C@H](O)[C@@H](N)C[C@H]2N)[C@@H](N)[C@H](O)[C@H]1O`, for which the activity change, negative = cytotoxicity in assay [1] is 8.18% [at 11.6 µM]; in [2], 0.692% [at 11.6 µM]; in assay [3] it was 0.509% [at 11.6 µM]; in assay [4] it was 6.5% [at 11.6 µM]; in assay [5], 15.1% [at 11.6 µM]; in assay [6], 17.2% [at 11.6 µM]. Also, the activity change, negative = cytotoxicity is 7.01% [at 11.6 µM] in [7]; 0.365% [at 11.6 µM] in assay [8]; 2.15% [at 11.6 µM] in assay [9]; -2.07% [at 11.6 µM] in assay [10]; -1.83% [at 11.6 µM] in assay [11].

For `O=C(/C=C/c1ccc(O)c(O)c1)O[C@H]1[C@H](OC2CCCCC2O)O[C@H](CO)[C@@H](O)[C@@H]1O` (stereo partly drawn), the Potency entry in [1], in assay [2], in [4], in assay [6], in assay [7] and in assay [8] was “inactive” throughout. In addition, the Potency result in assay [10] and in [11] was “inactive” throughout. In assay [3], the molecule was classed as inactive. For the same molecule, the Potency in assay [5] is 11.2 µM (active).

Turning to `CC1(C)CC[C@]2(C(=O)O)CC[C@]3(C)C(=CCC4[C@@]5(C)C(=O)C[C@H](O)[C@@](C)(CO)C5CC[C@]43C)[C@@H]2C1` (stereo partly drawn), the Potency result in assay [1], in assay [2], in [4], in assay [5], in assay [6] and in assay [7] was “inactive” in each case. Further, the Potency result in assay [8], in assay [9], in [10] and in [11] was “inactive” in each case. Besides, the call in assay [3] was inactive.

Regarding `C[C@@H]1O[C@@H](O[C@H]2[C@H](O[C@H]3[C@H](O[C@H]4CC[C@@]5(C)C(CC[C@]6(C)C5CC=C5[C@@H]7CC(C)(C)CC(=O)[C@]7(C)CC[C@]56C)[C@@]4(C)CO)O[C@H](C(=O)O)[C@@H](O)[C@@H]3O)O[C@H](CO)[C@H](O)[C@@H]2O)[C@H](O)[C@H](O)[C@H]1O` (stereo partly drawn), the activity change, negative = cytotoxicity in assay [1] was 0.189% [at 11.6 µM]; in assay [2], 7.98% [at 11.6 µM]; in assay [3], 5.16% [at 11.6 µM]; in assay [4], -0.773% [at 11.6 µM]; in assay [5], 5.13% [at 11.6 µM]; in assay [6], -1.22% [at 11.6 µM]. The activity change, negative = cytotoxicity in [7] was 4.8% [at 11.6 µM]; in assay [8], -8.44% [at 11.6 µM]; in [9], 0.762% [at 11.6 µM]; in assay [10], 5.22% [at 11.6 µM]; in assay [11], -2.67% [at 11.6 µM].

As to `COc1cc(C(CO)C(OC2OC(CO)C(O)C(O)C2O)c2ccc(O)c(OC)c2)ccc1O` (stereo not drawn), the Potency result in [1], in assay [2], in [4], in assay [5], in assay [6] and in assay [7] was “inactive” throughout. Moreover, the Potency result in assay [8], in assay [9], in assay [10] and in [11] was “inactive” each time. Moreover, the molecule was classed as inactive in assay [3].

On to `O=C(NC/C=C/CN1CCN(c2cccc(Cl)c2Cl)CC1)c1ccc(-c2ccccn2)cc1`, for which the Potency result in assay [1], in assay [2], in assay [4], in assay [5], in assay [6] and in assay [7] was “inactive” in each case. The Potency entry in assay [8], in assay [10] and in assay [11] was “inactive” each time. The molecule was classed as inactive in [3].

In the case of `CC(=O)O[C@@H]1CC2C(C)(C)C(=O)C=C[C@]2(C)C2CC[C@]3(C)C(=CC(=O)[C@@H]3c3ccoc3)[C@@]21C` (stereo partly drawn), the Potency entry in assay [1], in assay [2], in assay [4], in assay [5], in assay [6] and in assay [7] was “inactive” throughout. The Potency result in assay [12], in assay [9], in assay [10] and in assay [11] was “inactive” in each case. The outcome in [3] was inactive.

For the molecule `COc1cc(Cc2cnc(N)nc2N)c(C(C)C)cc1OC`, the Potency entry in [1], in assay [2], in [4], in assay [5], in [6] and in [7] was “inactive” in each case. Besides, the Potency result in assay [12], in [9], in assay [10] and in assay [11] was “inactive” in each case. Moreover, the call in assay [3] was inactive.

On to `Cc1onc(-c2ccccc2Cl)c1C(=O)N(C)c1ccc(Cl)cc1`, for which the Potency entry in [1], in assay [2], in [4], in assay [5], in [6] and in assay [7] was “inactive” in each case. The Potency result in [8], in assay [9], in [10] and in [11] was “inactive” each time. For the same molecule, in assay [3], the molecule was classed as inactive.

For the molecule `C=C1CCc2occ(C)c2[C@H]2[C@H]1[C@@]13O[C@@]1(C[C@@H](C)[C@H]3OC(C)=O)[C@H]1O[C@@]21C`, the Potency result in assay [1], in [2], in assay [4], in assay [5], in assay [6] and in assay [7] was “inactive” in each case. Besides, the Potency entry in [12], in [9], in [10] and in assay [11] was “inactive” in each case. Also, the result in [3] was inactive.

On to `CC1CCC2C(C(=O)O)=CC3(O)CC(C)(C)CC123` (stereo not drawn), for which the Potency entry in assay [1], in assay [2], in assay [4], in assay [5], in assay [6] and in assay [7] was “inactive” in each case. For the same molecule, the Potency result in assay [8], in assay [9], in [10] and in assay [11] was “inactive” each time. Further, in assay [3], the outcome was inactive.
